A selection: hits, their analogues and other compounds. The true share with any hit is near 6.7%.
KB-3-1 tox = KB-3-1 parental cell cytotoxicity; KB-3-1 viability, CellTiter-Glo ATP luminescence, 72 h; Potency, µM (top dose mostly 46.1 µM), most hits filed as cytotoxic; 400,000 tested, 1.4% active; AID 1347075; also: nearly all actives have a fitted effect of over 60% in size
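Multi-concentration cytotoxicity screen in KB-3-1 cells grown in DMEM lacking phenol red with 10% FBS. After 72 h at 37 °C with compound, ATP-dependent luminescence was recorded.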
MCF10A rerep = inducers of DNA re-replication in MCF 10A breast cells | MCF 10A DNA re-replication, Hoechst nuclear intensity, 48 h | Potency, µM (highest dose often 46.1 µM), actives largely listed as activators | 350,000 tested, 2.9% active | AID 624296; also: nearly all actives have a fitted effect of over 50% in size
SW480 rereplic = inducers of DNA re-replication in SW480 colon cancer cells | SW480 DNA re-replication, Hoechst DNA content imaging, 48 h | Potency, µM (titrated, usually from 46.1 µM), most hits filed as activators | 340,000 tested, 1.8% active | AID 624297; also: nearly all actives have a fitted effect of over 55% in size
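Image-based DNA-content assay: after two days of treatment, nuclei were labelled with the DNA dye Hoechst and imaged, and hits were compounds raising the count of nuclei showing high fluorescence intensity.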
PINK1 modulator = PINK1 expression modulation; PINK1 immunofluorescence, high-content cytometry, 24 h; Potency, µM (series often up to 76.6 µM), actives largely listed as activators; 410,000 tested, 0.2% active; active = well fitted activation curve with a large enough effect; inconclusive = small, poorly fitted or top-dose-only effect; cell line not stated here; also: nearly all actives have a fitted effect of over 65% in size
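Fluorescence from anti-PINK1 antibody, together with nuclear and cell stains, was scanned on a laser-scanning cytometer. Before staining, stable-line cells were incubated 24 hours with compounds at 5 concentrations; primary antibody 12 h at 10 degrees C.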
KB-V1 cytotox = KB-V1 MDR subline cytotoxicity. KB-V1 MDR cells viability, CellTiter-Glo, 72 h. Potency, µM (titrated, usually from 46.1 µM), most hits filed as cytotoxic. 400,000 tested, 3.4% active. AID 1347076; also: nearly all actives have a fitted effect of over 60% in size
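KB-V1 MDR subline cells in DMEM (phenol-red free, 10% FBS) exposed to compounds in qHTS concentration series for 72 h at 37 degrees C. Viability read by CellTiter-Glo luminescence; concentration-effect curves fitted after normalization and correction.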
Each line names hits and unclear results; the compound was inactive in the other large screens. Unless noted, calls follow the shape of the dose curve; as a rule, active = well fitted curve in the direction sought with a large enough effect; inconclusive = small, poorly fitted or top-dose-only effect, or another doubt; inactive = no such curve, though single readings can be large; an effect the other way counts as inactive or inconclusive.

Cc1cccc(C(=O)Nc2ccc(C(=O)OCc3cc(=O)n4nc(C5CC5)sc4n3)cc2)c1	none (no result: MCF10A rerep, SW480 rereplic)
OCCN1CCN(Cc2ccc3c(c2)CN(Cc2cnc(-c4ccccc4)s2)CCO3)CC1	none (no result: KB-3-1 tox, MCF10A rerep, SW480 rereplic, KB-V1 cytotox)
Cn1nnc(-c2ccc(OCc3ccccc3F)cc2)n1	none
COCCn1c(-c2ccc(-c3ccccc3Cl)o2)nc2c1c(=O)[nH]c(=O)n2CC(C)C	MCF10A rerep 11.6µM, SW480 rereplic inconclusive
COc1ccc(OC)c(/C=C/c2cc3ccccc3cn2)c1	KB-3-1 tox 5.2µM (no result: MCF10A rerep, SW480 rereplic, PINK1 modulator)
COc1ccccc1CNC(=O)C(=O)NCCC1CCCCN1S(=O)(=O)c1ccccc1 (configuration not stated)	none
CC1CC(=O)N(CC(=O)Nc2ccc3c(c2)OCO3)c2ccccc2S1 (configuration not stated)	KB-3-1 tox inconclusive, KB-V1 cytotox 16.4µM
Cc1nc2ccc(NS(=O)(=O)c3ccc(F)cc3F)cc2s1	KB-3-1 tox inconclusive, KB-V1 cytotox 4.1µM
Cc1noc(/C=C/c2nn(C)cc2Cl)c1[N+](=O)[O-]	KB-3-1 tox inconclusive, MCF10A rerep 21µM, SW480 rereplic inconclusive, KB-V1 cytotox inconclusive
COC(=O)c1c(OCc2cccnc2)cc(=O)n2c1CCN(C(=O)c1cccc(N(C)C)c1)CC2	none (no result: KB-3-1 tox, MCF10A rerep, SW480 rereplic, KB-V1 cytotox)
COc1cccc(CNC(=O)Cc2ccc(-c3ccccc3)cc2)c1	KB-3-1 tox inconclusive, MCF10A rerep 10µM, SW480 rereplic inconclusive, KB-V1 cytotox inconclusive
COc1ccc(C(=O)Nc2ccc(C(=O)Nc3nccs3)cc2)cc1[N+](=O)[O-]	KB-3-1 tox inconclusive, SW480 rereplic 10.3µM
Cc1ccc(C2NC(c3ccc4c(c3)OCO4)=CC(c3cc(Br)ccc3O)N2)cc1 (configuration not stated)	none (no result: MCF10A rerep, SW480 rereplic)
C[C@H]1c2cccc(O)c2C(O)=C2C(=O)C3(O)C(O)=C(C(N)=O)C(=O)[C@@H](N(C)C)[C@@H]3[C@@H](O)[C@@H]21 (some centres not stated)	SW480 rereplic inconclusive
Clc1ccc2[nH]c3c(N4CCC5(CC4)OCCO5)ncnc3c2c1	KB-3-1 tox 15µM, MCF10A rerep 21µM, SW480 rereplic inconclusive, KB-V1 cytotox 16µM
COC(=O)[C@@]1(Cc2ccc(F)cc2)[C@H]2c3cc(C(=O)N4CCCC4)n(CCF)c3C[C@H]2CN1C(=O)c1ccccc1	KB-3-1 tox inconclusive, KB-V1 cytotox inconclusive (no result: MCF10A rerep, SW480 rereplic)
O=C(c1ccc(-c2ccccc2Cl)o1)N1CCN(S(=O)(=O)c2cccs2)CC1	MCF10A rerep inconclusive, KB-V1 cytotox 21µM
COc1cc(C(=O)NNC(=S)NC(=O)c2ccc(F)cc2)cc(OC)c1OC	MCF10A rerep 23µM, SW480 rereplic inconclusive, KB-V1 cytotox inconclusive
COc1cc(=O)n2c(c1C(=O)NCc1ccco1)CCN(C(=O)c1c(F)ccc(F)c1F)CC2	none (no result: KB-3-1 tox, MCF10A rerep, SW480 rereplic, KB-V1 cytotox)
COC(=O)[C@@]1(Cc2ccc(F)cc2)[C@H]2c3cc(C(=O)N4CCCC4)n(Cc4ccc(S(C)(=O)=O)cc4)c3C[C@H]2CN1C(=O)c1ccccc1	KB-V1 cytotox inconclusive (no result: MCF10A rerep, SW480 rereplic)
CC(C)n1nnc(-c2ccc(OCc3ccccc3F)cc2)n1	SW480 rereplic 15µM
Cc1cc(C(=O)COC(=O)C2=COCCO2)c(C)n1-c1ccccc1	KB-V1 cytotox 13µM
O=C(CCNC(=O)c1ccc(Br)cc1)Nc1nccs1	KB-V1 cytotox inconclusive
O=C(CCNc1cc(Cl)cc(Cl)c1)c1cccs1	MCF10A rerep 23.1µM (no result: PINK1 modulator)
COc1ccc(/C=N/NC(=O)c2cccnc2)cc1CSc1nc2ccccc2s1	KB-3-1 tox inconclusive, MCF10A rerep inconclusive, SW480 rereplic 21µM, KB-V1 cytotox 12µM
C=CCNC(=S)NNC(=O)c1ccc(OCC)cc1	SW480 rereplic inconclusive
COc1ccc(-c2cc(CNC(=O)CCl)on2)cc1	KB-3-1 tox inconclusive, MCF10A rerep inconclusive, SW480 rereplic inconclusive
Cc1ccc(NC(=O)C(=O)NCCCN2CCCC2=O)cc1	none
Cc1cccc(CNC(=O)Cn2nc(C)n3c(cc4cc(F)ccc43)c2=O)c1	none (no result: MCF10A rerep, SW480 rereplic)
COCc1cc(C)nc2sc(C(=O)Nc3ccccc3C)c(N)c12	MCF10A rerep inconclusive
COc1ccc(NC(=O)C2CCN(Cc3cnn(-c4ccccc4)c3-n3cccc3)CC2)cc1OC	KB-V1 cytotox inconclusive
COc1c(OC(C)=O)ccc(/C=C/c2ccc3ccccc3n2)c1[N+](=O)[O-]	MCF10A rerep inconclusive, PINK1 modulator 10µM
CCCCc1cc(=O)oc2cc(OCC(=O)N3C[C@H]4C[C@@H](C3)c3cccc(=O)n3C4)ccc12	none
O=c1ccsn1Cc1ccccc1	MCF10A rerep inconclusive, SW480 rereplic 18µM
COc1cccc(-n2c(SC)nnc2C2CCN(Cc3nc4ccccc4s3)CC2)c1	none (no result: KB-3-1 tox, MCF10A rerep, SW480 rereplic, KB-V1 cytotox)
CC(NO)/C(=N\O)c1cccs1 (configuration not stated)	MCF10A rerep 3.7µM, SW480 rereplic inconclusive (no result: PINK1 modulator)
COc1cc(/C=C/c2ccc3cccc([N+](=O)[O-])c3n2)ccc1OCC#N	none
Nc1nc(-c2ccc3c(c2)CCC(=O)N3)cs1	KB-3-1 tox 5.2µM, KB-V1 cytotox 3.7µM
O=C(/C=C/c1ccccc1)N1CCC(c2ccccc2)C1 (configuration not stated)	KB-V1 cytotox 21µM
Cc1cn2c(=O)cc(COC(=O)c3cccc(NC(=O)c4ccccc4C)c3)nc2s1	none (no result: KB-3-1 tox, MCF10A rerep, SW480 rereplic, KB-V1 cytotox)
O=[N+]([O-])c1ccc2nc(NN=Cc3ccc(O)cc3)sc2c1	MCF10A rerep 9.2µM, SW480 rereplic 21µM, KB-V1 cytotox inconclusive
COc1ccccc1C1=NN(C(=S)Nc2ccccc2)C(c2ccco2)C1 (configuration not stated)	KB-3-1 tox inconclusive, SW480 rereplic inconclusive, KB-V1 cytotox 15µM
CC1Cc2cc(S(=O)(=O)CCC(=O)Nc3ccc(F)cc3)ccc2N1C(=O)C1CC1 (configuration not stated)	none (no result: KB-3-1 tox, MCF10A rerep, SW480 rereplic, KB-V1 cytotox)
COc1cccc2c1C(=O)C=C(C)C2=O	KB-3-1 tox inconclusive, MCF10A rerep 23.1µM, SW480 rereplic inconclusive, KB-V1 cytotox inconclusive
COc1ccc(C2=Nn3c(nnc3-c3ccccn3)SC2)cc1OC	none
CCCCCCCCCC[n+]1cccc2cc(Cl)ccc21	KB-3-1 tox 5.2µM, PINK1 modulator inconclusive (no result: MCF10A rerep, SW480 rereplic)
Cc1nc2ncnn2c(N2CCN(c3cccc(C(F)(F)F)c3)CC2)c1C	KB-3-1 tox 20.6µM, KB-V1 cytotox 2.59µM
Cn1c(SCC(=O)Nc2ccccc2-c2ccccc2)nnc1-c1ccco1	SW480 rereplic inconclusive, KB-V1 cytotox 18µM
Cn1cc(CN2CCC(C(O)c3cccs3)CC2)c(-c2cccc(Cl)c2)n1 (configuration not stated)	none

Compound activity from PubChem.
